An excerpt weighted towards active compounds, which were near 0.9% of everything screened.
SRC3 TRFRET art = flags TR-FRET format artefacts in PPARgamma SRC-3 recruitment agonist screen. TR-FRET artefact counter-screen, PPARgamma/SRC-3 format; active compounds read high. TR-FRET ratio at 8 µM. 0.39% of 99,000 active. AID 1048; in the data active = TR-FRET ratio above about 2000
PPARg SRC-1 ag = promotes SRC-1 coactivator recruitment by human PPARgamma | P37231 | PPARgamma-SRC-1 coactivator recruitment biochemical assay | activation, % at 8 µM | 0.41% of 200,000 active | AID 631; in the data active = activation above about 19%
SRC1 TRFRET art = TR-FRET artefact, counter-screen to PPARgamma/SRC-1 agonist assay. TR-FRET detection artefact counter-screen, emission ratio; active compounds read high. TR-FRET ratio at 8 µM. 0.34% of 99,000 active; in the data active = TR-FRET ratio above about 2300
PPARg SRC2 recr = agonists of SRC-2 recruitment by human PPARgamma | activation, % at 8 µM | P37231 | PPARgamma LBD-SRC-2 recruitment, biochemical | 0.34% of 200,000 active
PPARg SRC3 recr = agonists of human PPARgamma SRC-3 coactivator recruitment; 0.26% of 200,000 active; activation, % at 8 µM; biochemical PPARgamma/SRC-3 coactivator recruitment assay; in the data active = activation above about 23%
SRC2 TRFRET art = flags TR-FRET format artefacts in PPARgamma SRC-2 recruitment agonist screen. TR-FRET artefact counter-screen; active compounds read high. TR-FRET ratio at 8 µM. 0.4% of 200,000 active; in the data active = TR-FRET ratio above about 2000
PPARg SRC2 conf = confirmation of agonists of SRC-2 recruitment by human PPARgamma | shares compounds with PPARg SRC3 recr | biochemical SRC-2 recruitment by PPARgamma | activation, % at 8 µM | 52% of 790 active | AID 1297
PPARg SRC1 conf = human PPARgamma SRC-1 recruitment agonism, confirmation. shares compounds with PPARg SRC3 recr. PPARgamma–SRC-1 coactivator recruitment biochemical assay. activation, % at 8 µM. 43% of 790 active; in the data active = activation above about 20%
PPARg SRC3 conf = confirmation of agonists of SRC-3 recruitment by human PPARgamma. shares compounds with PPARg SRC3 recr. biochemical PPARgamma-SRC-3 coactivator recruitment, agonist mode. activation, % at 8 µM. 29% of 790 active; in the data active = activation above about 24%
A number is an active result; n = inactive; x = no result given. Rule as the data show it, unless noted: active = activation above about 22%; inactive = the rest.

SMILES	SRC3 TRFRET art	PPARg SRC-1 ag	SRC1 TRFRET art	PPARg SRC2 recr	PPARg SRC3 recr	SRC2 TRFRET art	PPARg SRC2 conf	PPARg SRC1 conf	PPARg SRC3 conf
Cc1ccc(NC(=O)CSc2nnc(-c3ccccc3Br)o2)cc1C	x	n	x	n	n	n	x	x	x
CCOC(=O)c1sc(N2C(=O)C(O)=C(C(=O)c3ccco3)C2c2ccccc2)nc1C (stereo not drawn)	x	n	x	n	n	n	x	x	x
Cn1c(=O)cc(SCC(=O)N2CCCC2)c2ccc(Cl)cc21	x	71.6	x	87.2	86.8	3299	42.2	29.1	30.3
COc1cc2cccc(OC)c(=O)c2c(O)c1OC	n	n	n	n	n	n	x	x	x
COc1ccc(-c2nc(-c3cccs3)c(-c3cccs3)[nH]2)cc1OC	x	23	x	28	30	2267	35	31	26
Cc1cccc(N=C2NC(=O)S/C2=C\c2ccco2)c1	n	22	2337	n	n	n	n	n	n
COc1ccccc1C1Nc2cccc3cccc(c23)N1	x	19	x	n	n	n	n	n	n
O=C(O)COc1ccc2nsnc2c1Cl	x	38	x	37	50	2267	46	42	27
Cn1c(=O)cc(SCC(=O)Nc2ccc3c(c2)OCO3)c2ccccc21	x	31.9	x	59.6	42.5	2627	42.1	27.6	27.1
C#CCSc1ncc(-c2ccccc2)cn1	n	21.1	n	n	n	n	n	n	n
CCOC(=O)c1sc2ncnc(NCc3ccco3)c2c1C	x	n	x	23	30	n	n	n	n
Cc1cccc(C)c1C(OCCN(C)C)C1CCCCC1 (stereo not drawn)	n	n	n	n	n	n	x	x	x
O=C(c1ccc2c(c1)OCO2)N1CCN(c2ccccc2)CC1	x	n	x	n	26	n	n	n	n
Cc1ccc(Cn2cc(SCC(N)=O)c3ccccc32)cc1	n	n	n	n	n	n	x	x	x
CCC(CC)c1nnc(NC(=O)[C@@H](NC(=O)c2cccc(C)c2)C(C)C)s1	n	n	n	n	n	n	x	x	x
COc1cc(C(=O)O)nc2ccc([N+](=O)[O-])cc12	n	n	n	n	n	n	x	x	x
C=CCNC(=O)/C(C#N)=C/c1cn(-c2ccccc2)nc1-c1cccs1	n	n	n	n	n	n	x	x	x
CC#CC(=O)N1CCC(CO)(CCc2ccccc2)CC1	n	n	n	n	n	n	x	x	x
CCc1nnc(NC(=O)[C@@H](NC(=O)c2cccc(S(=O)(=O)N(CC)CC)c2)C(C)C)s1	x	n	x	n	n	n	x	x	x
CCn1c(=O)cc(SCC(=O)NCC2CCCO2)c2ccccc21 (stereo not drawn)	x	30.9	x	50.1	65.8	2825	35.5	21.4	n
Cc1cnc(NC(=O)c2ccncc2)s1	n	n	n	n	n	n	x	x	x
COC(=O)c1[nH]c2cc(OC)ccc2c1N	x	n	x	n	27.5	n	n	n	n
CCOC(=O)C1CCN(S(=O)(=O)c2ccc(OC)c(Cl)c2)CC1	n	n	n	n	n	n	x	x	x
CCN(CC)S(=O)(=O)c1ccc(C(=O)NCc2ccc3c(c2)cc(C)n3C)cc1	x	25.9	x	75.2	48.8	4972	158.4	120.1	102.4
O=C(CCN1CCOCC1)NNC(=S)NC(=O)c1ccc(Br)cc1	n	n	n	n	n	n	x	x	x
SMILES	SRC3 TRFRET art	PPARg SRC-1 ag	SRC1 TRFRET art	PPARg SRC2 recr	PPARg SRC3 recr	SRC2 TRFRET art	PPARg SRC2 conf	PPARg SRC1 conf	PPARg SRC3 conf
CC1(C)Cc2c(sc(NC(=O)C3CC(Cl)=CCC3C(=O)O)c2C#N)CO1 (stereo not drawn)	n	n	n	n	n	n	x	x	x
Cc1ccccc1N1C(=O)CC(Sc2nnc(-c3ccccc3)o2)C1=O (stereo not drawn)	x	42	x	43	57	n	48	36	31
O=C(CSc1c2c(nc3ccccc13)CCC2)N1CCCC1	n	n	n	n	n	n	x	x	x
S=c1[nH]nc(-c2cccnc2)o1	x	n	x	n	n	n	x	x	x
COc1ccc(C(=O)Nc2nc3ccc4nc(C)sc4c3s2)cc1	x	67	x	n	56	n	45	29	27
Cc1ccc2nc(NC3=NC(CC(=O)O)C(=O)N3)nc(C)c2c1 (stereo not drawn)	n	n	n	n	n	n	x	x	x
O=C(COC(=O)c1ccccc1NC(=O)c1ccco1)NC1CCS(=O)(=O)C1 (stereo not drawn)	n	n	n	n	n	n	x	x	x
CCn1cc(/C=C/C(=O)Nc2c(C)nn(Cc3ccccc3C)c2C)cn1	n	n	n	n	n	n	x	x	x
CCSc1nc(N)c2c3c(sc2n1)CCC3	x	n	x	28	32	2185	n	n	n
CS(=O)(=O)Nc1ccc(-c2n[nH]c(=S)n2-c2ccccc2)cc1	x	19	x	n	n	n	n	n	n
O=C(c1ccco1)N1CCN(C(=O)c2cc(-c3ccncc3)nc3ccc(Br)cc23)CC1	x	n	x	n	n	n	x	x	x
COc1ccccc1NC(=O)CSc1c2c(nc3ccccc13)CCC2	n	n	n	n	n	n	x	x	x
CCn1c(=O)cc(SCC(=O)Nc2cccc(SC)c2)c2ccccc21	x	35	x	42	47	2529	44	28	28
CN1C(=O)c2ccc(NC(=O)c3ccc(N4CCCCC4)c([N+](=O)[O-])c3)cc2C1=O	n	n	n	n	n	n	x	x	x
CCSC1=NSC2=NC(=O)/C(=C\c3coc4ccccc4c3=O)C(=N)N12	n	n	n	n	23	n	n	n	n
O=C(OCn1ncc(Br)c(Br)c1=O)c1ccccc1Cl	x	n	x	n	n	n	x	x	x
COc1ccc(-c2csc3[nH]c(=S)n(-c4ccccc4)c(=O)c23)cc1OC	2099	n	2467	25	n	2183	n	n	n
S=C(NCc1ccc2c(c1)OCO2)Nc1ccc2nsnc2c1	3652	61	3812	91	56	2840	23	28	n
O=C(Nc1nc(=O)c2ccccc2s1)c1ccc(Cl)cc1	x	20	x	n	n	n	n	n	n
Cc1ccc(-c2n[nH]c(=S)n2C)cc1Cl	n	26	n	n	n	n	n	n	n
CC(Sc1nc(N2CCCCC2)c2c(c1C#N)CCCC2)C(=O)O (stereo not drawn)	x	19	x	30	n	n	25	n	n
Cc1ccc(-n2c(-c3cccc(C)c3)n[nH]c2=S)cc1	x	20	x	32	36	1998	30	22	n
O=C(CSc1c2c(nc3cc(Cl)ccc13)CCCC2)NCCN1CCOCC1	2338	27	2381	32	n	2224	n	n	n
Cc1sccc1C1C(C#N)=C(N)SC(N)=C1C#N	x	n	x	22.1	33.5	n	n	n	n
